Inconclusive results are not listed. Where a call stands in place of a potency, no number is given. Active and inactive are the calls of the source. The call rests on the fitted dose curve; in most records, active means well fitted inhibition curve with a large enough effect; inconclusive means small, poorly fitted or top-dose-only effect; inactive means flat fitted curve, though single readings scatter.
Assay: P-glycoprotein substrates identified in KB-8-5-11 adenocarcinoma cell line, qHTS therapeutic library screen (AID 1346987); further: nearly all actives have a fitted effect of over 65% in size
Conditions: KB-8-5-11 (P-gp overexpressing) viability, CellTiter-Glo, 72 h; series mostly up to 44.5 µM
Summary of the method: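 Compounds are pinned in dose-response onto KB-8-5-11 cells (500 cells/well, colchicine-free medium) and left 72 h at 37 degree C. CellTiter-Glo luminescence then yields AC50 values.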
Potency means the concentration at half of the fitted maximal effect.

SMILES | Potency | activity change, negative = cytotoxicity
CO/N=C(\C(=O)N[C@@H]1C(=O)N2C(C(=O)OCOC(=O)C(C)(C)C)=C(/C=C\c3scnc3C)CS[C@H]12)c1csc(N)n1 | inactive | –
C=C1C(=O)O[C@@H]2[C@H]1CC(=O)[C@H](C)[C@@](O)(C(=O)/C=C/C)[C@H]2OC(=O)C(C)CC (some centres undefined) | 5.7 µM (active) | –
C[C@]12CC[C@@H]3c4ccc(O)c(O)c4CC[C@H]3[C@@H]1CCC2=O | inactive | –
Nc1nc2c(s1)CCN(Cc1ccc(Cl)cc1)CC2 | inactive | –
CC(C)=C[C@@H]1[C@H](CO[C@@H]2O[C@H](CO)[C@@H](O)[C@H](O)[C@H]2O)C1(C)C | inactive | –
CNC(C)C(=O)NC(C(=O)N1CCCC1C(=O)Nc1snnc1-c1ccccc1)C1CCCCC1 (centres undefined) | inactive | –
COc1ccc(-c2ccc3c(N4CCOCC4C)nc(N4CCOCC4C)nc3n2)cc1CO (centres undefined) | 0.0731 µM (active) | –
CN(C)CCN(Cc1ccc(-c2ccc(CNCCc3ccccc3)cc2)cc1)C(=O)CCC1CCCC1 | 4.11 µM (active) | –
CC1CC(=O)C2=C(C1)C1OC1C1(O)C2C(=O)c2cccc(O)c2C1O (centres undefined) | inactive | –
CCC(CC)C(=O)OC12C(OC(=O)C(C)C)C(C)C3(O)C(C=C(CO)CC4(O)C(=O)C(C)=CC43)C1C2(C)C (centres undefined) | inactive | –
CC(/C=C/C(=O)NO)=C\[C@@H](C)C(=O)c1ccc(N(C)C)cc1 | 0.58 µM (active) | –
Cc1ccc(C)c(NC(=O)[C@@H]2CCCN2S(=O)(=O)c2cccc3cccnc23)c1 | inactive | –
CC(C)n1cnc2c(-c3cnc(N)nc3)nc(N3CCOCC3)nc21 | 0.709 µM (active) | –
COc1ccc2cc(-c3cc(-c4cc(Cl)cc(Cl)c4)nn3C(C)c3ccc(C(=O)NCCC(=O)O)cc3)ccc2c1 (centres undefined) | inactive | –
COc1c2c(nc3occc13)C(CC=C(C)C)(OC)C(O)CC2 (centres undefined) | inactive | –
Cc1ccc(OC[C@H](O)[C@H](C)NC(C)C)c2c1CCC2 | inactive | –
O=C(CCl)Nc1cccc(NC2=NS(=O)(=O)c3ccccc32)c1 | 18.4 µM (active) | –
CCc1cc(C(N)=O)ccc1-n1nc(C(C)C)c2c(-n3cnc(-c4cnn(C)c4)c3)ccnc21 | 3.66 µM (active) | –
CC(=O)O[C@@H]1C2=C(O)C(=O)[C@](C)(OC(C)=O)C(=O)C2=CO[C@@]12O[C@@H](C)CC[C@H]2OC(C)=O | inactive | –
Cn1nc(C(C)(C)C)cc1C(=O)N[C@@H](Cc1cccc(Cl)c1)C(=O)NCC#N | inactive | –

SMILES | Potency | activity change, negative = cytotoxicity
C1=Cc2ccccc2C(=C2CCN(CCCCc3nn[nH]n3)CC2)c2ccccc21 | inactive | –
C1CNCCN1 | inactive | –
C=C1C(=O)O[C@@H]2[C@H]3C(C)=CC(=O)C3=C(C)CC[C@@H]12 | 14.6 µM (active) | –
COc1ccc(CCN(C)CCCOc2nsc(-c3ccccc3)n2)cc1OC | inactive | –
CCCCCC(O)/C=C/C=O (centres undefined) | inactive | –
CN(C(=O)CO)c1c(I)c(C(=O)NCC(O)CO)c(I)c(C(=O)NCC(O)CO)c1I (centres undefined) | inactive | –
C=C(NC(=O)C(=C)NC(=O)c1csc(C2=NC3c4csc(n4)C4NC(=O)c5csc(n5)C(C(C)(O)C(C)O)NC(=O)C5CSC(=N5)/C(=C/C)NC(=O)C(C(C)O)NC(=O)c5csc(n5)C3(CC2)NC(=O)C(C)NC(=O)C(=C)NC(=O)C(C)NC(=O)C(C(C)CC)NC2C=Cc3c(C(C)O)cc(nc3C2O)C(=O)OC4C)n1)C(N)=O (centres undefined) | inactive | –
COc1ccccc1-c1ccc(-c2cn(C(=O)N3CCCCC3Cc3ccccc3)nn2)cc1 (centres undefined) | inactive | –
CNCCCC1(c2ccccc2)OC(C)(C)c2ccccc21 (centres undefined) | inactive | –
Nc1nc2c(cnn2CCCc2ccc(O)cc2)c2nc(-c3ccco3)nn12 | inactive | –
O=C(Nc1ccc(-c2ccnc(Nc3ccc(N4CCOCC4)cc3)n2)cc1)C1CCCN1 (centres undefined) | 14.6 µM (active) | –
O=C(NO)c1ccc(CC(=O)N(CCO)c2ccccc2)cc1 | inactive | –
C[C@@H](N[C@H]1CCCC[C@@H]1NC(=O)c1ccc(Cl)cc1)c1cccc2ccccc12 | 23.1 µM (active) | –
CC1(C)CC[C@]23CO[C@@]4(CCC5[C@@]6(C)CC[C@H](O[C@@H]7OC[C@H](O[C@@H]8O[C@H](CO)[C@@H](O)[C@H](O)[C@H]8O[C@@H]8OC[C@@H](O)[C@H](O)[C@H]8O)[C@H](O)[C@H]7O)[C@@](C)(CO)C6CC[C@@]5(C)[C@]4(C)CC2=O)[C@@H]3C1 (some centres undefined) | – | -22.9% [at 9.29 µM] (inactive)
Cc1sc2c(c1C)C(c1ccc(Cl)cc1)=N[C@H](CC(=O)NCCCCNC(=O)COc1cccc3c1C(=O)N([C@H]1CCC(=O)NC1=O)C3=O)c1nnc(C)n1-2 | inactive | –
N[C@@H]1c2cccnc2[C@H](OC(=O)N2CCC(n3c(=O)[nH]c4ncccc43)CC2)CC[C@H]1c1cccc(F)c1F | inactive | –
O=C1O[C@H]2[C@H](O)[C@@H]1OC(O)[C@H]2O (some centres undefined) | inactive | –
O=C(Nc1ccc(Cl)cc1)Nc1cccc(-c2cccc(N3CCCC3)n2)c1 | 20.6 µM (active) | –
COc1ccc(C2(N(C)C(=O)c3ccc(NC(=O)c4ccco4)cc3)CCOCC2)cc1 | inactive | –
